TEAD-YAP inh = TEAD-YAP interaction inhibition, primary screen, TEAD-YAP interaction inhibitor project, luminescence, HEK-TIYL cells | TEAD-Gal4/YAP UAS-luciferase luminescence | inhibition, % at 9.12 µM | actives 1.4% (n = 640,000) | AID 1259422, 2018; in the data active means inhibition above about 32%;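 further: 0% = median of test compound wells and 100% = reference inhibitor wells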
GPR151 activ = activators of human GPR151, primary screen, cell-based, PathHunter beta-arrestin, luminescence | G-protein coupled receptor 151 (Homo sapiens), Q8TDV0 | PathHunter beta-arrestin GPR151 cells | activation, % at 11.2 µM | actives 1% (n = 650,000) | AID 1508602, 2020; in the data active means activation above about 4.9%;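 further: 0% = median of compound wells and 100% = cells with positive control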
Target sequence (Q8TDV0 whole entry, looked up): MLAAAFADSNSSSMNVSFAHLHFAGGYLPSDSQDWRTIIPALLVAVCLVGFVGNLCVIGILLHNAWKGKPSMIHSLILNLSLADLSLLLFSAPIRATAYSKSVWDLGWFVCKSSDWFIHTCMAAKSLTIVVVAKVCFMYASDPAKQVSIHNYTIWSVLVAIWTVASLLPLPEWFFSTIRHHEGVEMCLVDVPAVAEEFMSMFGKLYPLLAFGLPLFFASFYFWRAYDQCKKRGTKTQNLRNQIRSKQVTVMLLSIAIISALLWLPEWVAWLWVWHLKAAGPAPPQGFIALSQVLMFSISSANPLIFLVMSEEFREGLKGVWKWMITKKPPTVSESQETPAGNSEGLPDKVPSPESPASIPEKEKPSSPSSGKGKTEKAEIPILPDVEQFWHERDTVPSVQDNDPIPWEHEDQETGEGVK
MITF inh = MITF inhibitors, primary screen, biochemical, AlphaScreen, human. Microphthalmia-associated transcription factor (Homo sapiens), O75030. AlphaScreen MITF homodimerization, bead proximity signal. inhibition, % at 2.6 µM. actives 0.91% (n = 650,000); in the data active means inhibition above about 50%;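 further: 0% = vehicle wells with protein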
FBW7 activator = FBW7 E3 ligase activators, primary screen, biochemical, AlphaScreen, human. actives 0.13% (n = 650,000). F-box/WD repeat-containing protein 7 (Homo sapiens), Q969H0. AlphaScreen FBW7–phospho-cyclin E peptide binding, activator screen. normalized activity (activation), % at 26.1 µM; in the data active means normalized activity above about 1.9%;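 further: purified mutant Fbw7 with reduced substrate affinity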
* marks the source's active call; other numbers are inactive results. Shown are actives, neighbours in structure and some others; about 3.5% of the full set was active somewhere.

SMILES	TEAD-YAP inh	GPR151 activ	MITF inh	FBW7 activator
COC(=O)Nc1ccc(S(=O)(=O)n2nnc3ccccc32)cc1	-0.7	1.1	4.4	0.1
CCOc1ccc(CNC(=O)Cc2cn(C)c3ccccc23)cc1	5.0	-0.1	18.4	0.5
CCn1c(Cc2ccccc2)nnc1SCC(=O)NC(C)(C)C	-16.7	1.6	-1.8	-0.1
CS(=O)(=O)Nc1cccc(-c2cnn3ccc(NCc4ccc5c(c4)OCO5)nc23)c1	2.9	0.7	7.4	0.0
COc1ccc(OC)c(/C=C2/N=C(c3cccc([N+](=O)[O-])c3)OC2=O)c1	3.5	1.3	15.2	1.9*
CCOC(=O)N1CCc2c(sc(NC(=O)c3ccccc3)c2C#N)C1	51.0*	0.9	10.5	0.3
COc1ccc(N2CCN(C(=O)CN(c3ccccc3C)S(C)(=O)=O)CC2)cc1	1.3	-0.8	72.2*	-0.2
O=C1CCC(CCNCc2cccnc2)N1CCc1ccccc1 (configuration not stated)	-4.3	-0.4	1.1	0.1
COc1ccc(Nc2c(-c3ccsc3)nc3ncccn23)cc1	11.7	0.7	4.1	-0.1
CC1CCN(S(=O)(=O)c2cccc(C(=O)Oc3cccc(NC(=O)c4ccccc4)c3)c2)CC1	36.6*	-0.2	15.0	0.6
COc1ccc(C(=O)OCC2CC(c3ccccc3)=NO2)cc1OC (configuration not stated)	-7.5	-0.5	-0.6	-0.5
COc1cccc2cc(C(=O)Nc3ccccc3)/c(=N/O)oc12	34.1*	-0.6	13.9	0.0
CCOc1ccc(C(CC(=O)O)NC(=O)C(C)Oc2ccccc2)cc1 (configuration not stated)	4.2	-0.4	-14.8	0.1
COc1ccc(-c2nc(C(N)=O)c3[nH]c(=O)n(-c4ccc(F)cc4)c3n2)cc1O	54.1*	0.7	16.5	0.8
Cc1cccc(-c2nnc(SCC(=O)Nc3cc(Cl)ccc3O)o2)c1	-38.7	-3.9	16.6	0.0
COc1ccc(CCN(Cc2cc3cccc(C)c3n3nnnc23)C(=O)C2CC2)cc1OC	0.7	-0.9	2.1	0.0
Cc1ccc(NC(=O)COc2ncnc3ccc(Br)cc23)cc1[N+](=O)[O-]	0.6	3.4	10.7	-0.1
c1csc(C(c2nnnn2C2CCCCC2)N2CCN3CCCC3C2)c1 (configuration not stated)	62.5*	-2.0	18.8	0.4
COc1ccc(S(=O)(=O)N2CCc3ccccc3C2)cc1I	9.0	0.3	10.3	0.2
O=S(=O)(c1ccc(Br)cc1)N1CCN(Cc2ccc(F)cc2)CC1	8.4	-1.7	5.5	0.6
O=C1C2C3C=CC(C3)C2C(=O)N1c1ccccc1-c1ccccc1 (configuration not stated)	-7.1	-1.3	10.3	-0.1
CCN(CC)C(=O)C1CCCN(Cc2cccc(C)c2)C1 (configuration not stated)	0.2	-0.3	24.3	-0.2
NC(=O)c1ccc(-n2nnnc2Oc2ccc(F)cc2)cc1	2.8	0.7	16.3	0.1
COc1ccc(/C(C)=N/Nc2ccc(C(=O)O)cc2)c(OC)c1	48.0*	-0.6	6.6	-0.1
COc1cc(C(=O)/C=C/Nc2ccc(Br)cc2)cc(OC)c1OC	38.0*	0.3	-1.8	0.0
SMILES	TEAD-YAP inh	GPR151 activ	MITF inh	FBW7 activator
O=C(Nc1ccc2oc(-c3cccc4c(Br)cccc34)nc2c1)c1ccccc1[N+](=O)[O-]	43.2*	0.1	2.5	0.1
O=C(c1ccc(S(=O)(=O)c2ccc(F)cc2)c([N+](=O)[O-])c1)N1CCCCCC1	33.9*	-0.4	-3.5	-0.1
COc1cccc(Cn2c(=O)n(CCCCC(=O)NCc3ccco3)c(=O)c3ccccc32)c1	48.1*	-1.0	2.6	-0.3
O=C(OCCCc1nc2ccccc2[nH]1)c1ccc([N+](=O)[O-])cc1	3.2	0.1	10.5	-0.1
O=C(CN1CCCC1)Nc1ccc(-c2nc3cc(NC(=O)CN4CCCC4)ccc3o2)cc1	36.4*	0.3	-2.9	0.0
Brc1ccc(N2CCN(c3ccccn3)CC2)nc1	-18.4	-0.1	6.9	-0.2
CCOc1ccc(CN2CCC(C(=O)NC(C)(C)C)CC2)cc1	0.9	1.0	19.2	0.5
Cc1ncn(-c2ccc(Nc3nccc(-c4ccc(S(C)(=O)=O)c(N5CCCC(O)C5)c4)n3)cc2)n1 (configuration not stated)	2.2	0.4	5.9	0.0
COc1ccc(/C=C/C(=O)Nc2ccc(S(=O)(=O)N(C)Cc3ccccc3)cc2)cc1	43.3*	4.1	-7.3	-0.2
CCCCn1c2ccccc2c2nc3cc(OC)c(OC)cc3nc21	3.3	-0.7	-5.2	1.7
COc1c(O)ccc(/C=N/NC(=O)COc2c(C)ccc(C)c2C)c1[N+](=O)[O-]	54.2*	0.3	7.4	0.3

Assay outcomes from PubChem BioAssay.
